# From PubChem BioAssay
# Only some compounds are listed: those with a hit (about 9.4% of all), similar ones and a draw of the others.
# SMN2 splice up: increases expression of the SMN2 splice variant. HEK293 SMN2-luciferase splicing reporter, luminescence, 30-36 h. Potency, µM (series often up to 46.1 µM), for inactives: at the highest dose activity change, positive = activation, most hits filed as activators. 210,000 tested, 2.8% active; further: % of control where 0% means no effect; nearly all actives have a fitted effect of over 55% in size
#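 qHTS luciferase splicing reporter: luminescence rises when SMN2 exon 7 is included in transfected HEK293 cells. Compound exposure lasted 30-36 h at 37C, with 4.5 mM final sodium butyrate as control, followed by a ONE-Glo read.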
# NPC1 promoter act: activators of NPC1 promoter. Huh7 NPC1 promoter luciferase reporter, 24 h. Potency, µM (series often up to 9.22 µM), without a hit: top-dose activation, usual class: activators. 320,000 tested, 2.4% active; further: % of control where 0% means no effect; nearly all actives have a fitted effect of over 60% in size
#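 Stably transfected Huh7 (NPC1 promoter→luciferase), 1500 cells/well in Opti-MEM + 10% FBS, 2 h settle, then compound 24 h at 37 °C. Luminescence after 10 min with Amplite reagent.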
# FLuc counter: firefly luciferase modulation, counter-screen for miR-21 project; P08659; purified FLuc, Km substrates, luminescence inhibition; Potency, µM (top dose mostly 57.5 µM), without a hit: at the top dose activity change, negative = inhibition, actives largely listed as inhibitors; 360,000 tested, 6.9% active;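 further: plate controls were vehicle for no effect and reference inhibitor for full effect; nearly all actives have a fitted effect of over 55% in size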
# Target sequence (P08659 whole entry, looked up): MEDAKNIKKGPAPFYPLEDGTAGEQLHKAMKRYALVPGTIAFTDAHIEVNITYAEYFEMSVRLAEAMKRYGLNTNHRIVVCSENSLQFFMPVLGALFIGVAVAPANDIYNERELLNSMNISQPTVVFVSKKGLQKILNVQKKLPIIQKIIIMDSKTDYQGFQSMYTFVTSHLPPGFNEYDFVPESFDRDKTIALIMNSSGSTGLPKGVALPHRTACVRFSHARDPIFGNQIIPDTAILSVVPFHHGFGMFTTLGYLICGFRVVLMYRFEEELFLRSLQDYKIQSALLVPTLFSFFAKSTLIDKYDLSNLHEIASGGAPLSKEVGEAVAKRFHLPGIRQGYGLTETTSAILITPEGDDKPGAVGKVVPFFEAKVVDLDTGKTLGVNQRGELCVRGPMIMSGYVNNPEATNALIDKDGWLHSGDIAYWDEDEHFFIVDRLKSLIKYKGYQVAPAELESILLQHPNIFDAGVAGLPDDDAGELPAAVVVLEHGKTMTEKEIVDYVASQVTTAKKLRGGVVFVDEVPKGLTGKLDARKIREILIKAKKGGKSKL
#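 Purified P. pyralis luciferase (10nM final) with 10uM D-luciferin and 10uM ATP (Km levels) in 50mM Tris acetate pH 7.5, 10mM Mg acetate, 0.01% Tween-20, 0.05% BSA; qHTS 6-point titration, ~60 µM downward; luminescence read.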
# ELG1 genotoxic: induces genotoxicity in HEK293T cells with luciferase-tagged ELG1; HEK293T ELG1-luciferase reporter, luminescence, 16 h; Potency, µM (top dose mostly 46 µM), inactives show top-dose activity change, positive = activation, actives largely listed as activators; 330,000 tested, 1.3% active; AID 504466; further: % of control where 0% means no effect; nearly all actives have a fitted effect of over 60% in size
#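 DMSO vehicle served as control against compound-treated ELG1-luciferase HEK293T cells; exposure lasted 16 hr at 37 °C and 5% CO2, followed by ONE-Glo luminescence detection after 30 min.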
# ELG1 DNA repair: inhibitors of ELG1-dependent DNA repair in HEK293T cells | HEK293T ELG1-luciferase reporter, luminescence, 16 h; DNA damage induced by 5-fluorouridine | Potency, µM (top dose mostly 46.1 µM), inactives show at the highest dose activity change, negative = inhibition, hits mostly inhibitors | 330,000 tested, 2.3% active; further: on the % scale 0 is the no-effect control and ±100 the full control effect; nearly all actives have a fitted effect of over 55% in size
#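 HEK293T cells expressing luciferase-tagged ELG1 (2,000/well) received 5-Fluorouridine plus compound or DMSO for 16 hr at 37 °C. Luciferase was read by ONE-Glo luminescence after 30 min at room temperature.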
# Rab9 promoter act: activates the Rab9 promoter; Potency, µM (doses to about 9.22 µM), without a hit: at the highest dose activation, negative = inhibition, most hits filed as activators; Huh7 Rab9 promoter-luciferase reporter, luminescence, 24 h; 320,000 tested, 2.8% active; further: % of control where 0% means no effect; nearly all actives have a fitted effect of over 60% in size
#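 Luminescence from Amplite-detected luciferase (10 minutes, ambient) reports Rab9 promoter activation. Before that, stable Rab9-luciferase Huh7 cells (1500/well, reduced-serum OP-MEM I plus 10% FBS) were exposed to compound for 24 hours at 37C.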
# * marks the source's active call; other numbers are inactive results; ? = inconclusive; nt = no result shown; [ ] = another dose, or the depositor's remark. The call rests on the fitted dose curve; in most records, active means well fitted curve in the direction sought with a large enough effect; inconclusive means small, poorly fitted or top-dose-only effect, or another doubt; inactive means no such curve, though single readings can be large; an effect the other way counts as inactive or inconclusive. Potency means the concentration at half of the fitted maximal effect.
SMILES,SMN2 splice up,NPC1 promoter act,FLuc counter,ELG1 genotoxic,ELG1 DNA repair,Rab9 promoter act
CCn1c(O)c(/C=C2\C=Nc3ccccc32)sc1=Nc1ccc(C)cc1,-9%,-11%,-2%,6%,21%,-2%
Cc1cc(C)c2cc(C(=O)Nc3ccc4c(c3)OCO4)[nH]c2c1,nt,2%,?,0%,16%,12%
Cc1ccc(-c2cc3nn(-c4ccccc4)c(N)c3c(=O)o2)cc1,-28%,25%,6µM*,-2%,-7%,?
O=[N+]([O-])c1ccccc1S(=O)(=O)Nc1cccc(-c2ccc(N3CCCC3)nn2)c1,nt,23%,17µM*,?,?,20%
CC(=O)N1c2ccc(S(=O)(=O)NCCC(=O)NCc3ccc(Cl)cc3)cc2CC1C (configuration not stated),nt,-6%,-1%,-2%[9.26 µM],?,-4%
Cc1cccc(N2CCN(C(=O)C3CCC(CNS(=O)(=O)c4ccc(Br)s4)CC3)CC2)c1C (configuration not stated),-11%,nt,-1%,nt,nt,nt
O=C(NCc1ccco1)/C(=C/c1ccc(C(F)(F)F)cc1)c1nc2ccccc2[nH]1,25%,10%,12µM*,?,?,15%
CC(=O)N1CCc2cc(Br)cc(S(=O)(=O)CCC(=O)N3CCN(c4ccccc4Cl)CC3)c21,0%,nt,-8%,nt,nt,nt
Clc1ccccc1-c1nnc(-c2cccnc2)o1,nt,4µM*,15µM*,23µM*,?,?
CCCCOc1ccc(C(=O)NCCc2ccccc2)cc1,nt,0.32µM*,6µM*,?,?,1.1µM*
Cc1ccc(OCc2ccc(C(=O)NN)o2)c([N+](=O)[O-])c1,nt,9%,?,3%,-8%,-3%
COc1ccc(CNCc2c(C(=O)O)c(C)n(Cc3ccc(Cl)cc3)c2C)c(OC)c1,6%,nt,-1%,nt,nt,nt
COc1ccc(-c2nc(CCNC(=O)c3cccs3)cs2)cc1,-71%,1%,27µM*,?,21µM*,-5%
COc1cc2ccccc2cc1C(=O)Nc1ccc(N2CCN(C)CC2)cc1,50%,?,4.8µM*,14µM*,?,3.5µM*
COc1ccc(-n2nc3cc(C)c(NC(=S)NC(=O)c4ccccc4C)cc3n2)cc1,9%,1%,2.4µM*,?,?,16%
CCCCCCSC1=C(C#N)C(=O)NC2(CCCCC2)S1,19%,3%,24µM*,?,?,-2%
CN(Cc1ccccc1)Cc1nc2c(c(=O)n(C)c(=O)n2C)n1Cc1ccc(F)cc1,-16%,17%,-3%,-5%,18µM*,2%
Cc1ccc(NC(=O)c2ccc(CNc3c(N4CCOCC4)c(=O)c3=O)cc2)cc1,-14%,1%,15µM*,1%,16%,3%
COc1cc(NC(=O)c2cccs2)c(C(=O)OCC(=O)c2cc(C)n(-c3ccccc3)c2C)cc1OC,13%,-17%,5.4µM*,-7%,?,-20%
CCOC(=O)C1CCN(c2cc3c(cc2NC(=O)c2cc(OC)ccc2Br)n(C)c(=O)n3C)CC1,nt,1%,0%,-7%,?,11%
c1ccc2oc(C3=NNC(=NC4CC4)SC3)cc2c1,1µM*,0.28µM*,0.76µM*,?,?,0.32µM*
Cc1ccc(-c2nnc(Nc3ccc(Cl)cc3)c3ccccc23)cc1S(=O)(=O)N1CCOCC1,10%,nt,-9%,nt,nt,nt
Oc1ccccc1CNc1cnc2ccccc2c1,?,?,11µM*,?,?,?
S=C(NCC1CCCO1)N1CCN(c2ccccc2)CC1 (configuration not stated),7%,-5%,-4%,-2%,?,-7%
NS(=O)(=O)c1ccc(NC(=O)c2ccc(S(=O)(=O)N3CCOCC3)o2)cc1,nt,-2%,2%,-5%,12%,-5%
N#Cc1c(/N=C/C=C/c2ccccc2)sc2c1CCCC2,-11%,23%,6.7µM*,6%,?,?
